# Experimental data: PubChem BioAssay (NCI)
# Compounds without any hit were thinned out: in the full panel of roughly 83,000, 20% have a hit.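 Step 1: grow cells in 96-well plates. Step 2: add test compound at a single concentration. Step 3: incubate 48 h. Step 4: record percent growth.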 A number with no mark means an inactive call. The source made the active and inactive calls. Rule for the calls: active = growth percent below 10; inactive = the rest.
# Legend:
# Experiment in all cases: NCI-60 one-dose screen, 48 h (100 = growth as untreated, 0 = no growth, -100 = all killed)
# T-47D breast = conditions: 10 µM
# BT-549 breast = conditions: 10 µM unless noted
# MDA-MB-435 melanoma = conditions: 10 µM unless noted
# SW-620 colon = conditions: 10 µM unless noted
# MCF7 breast = conditions: 10 µM unless noted
# HCT-116 colon = conditions: 10 µM unless noted
# HCC-2998 colon = conditions: 10 µM unless noted
# KM12 colon = conditions: 10 µM unless noted
Structure (SMILES),growth (T-47D breast),growth (BT-549 breast),growth (MDA-MB-435 melanoma),growth (SW-620 colon),growth (MCF7 breast),growth (HCT-116 colon),growth (HCC-2998 colon),growth (KM12 colon)
Cc1ccc(N=c2nc3sc4c(C)ccc(C)c4n3c(N)c2C#N)cc1,90.8%,97.2%,110%,105%,88.3%,94.4%,110%,
COc1ccc(S(=O)(=O)c2ccc(C(N)=O)cc2)cc1NC(=O)c1[nH]c(C)c2c1CCCCC2=O,34.4%,58.6%,28.6%,68.4%,23.1%,60%,66%,65.4%
COc1cc(C2=NN(c3ccc(S(N)(=O)=O)cc3)C(c3ccc(Cl)cc3)C2)cc(OC)c1OC (configuration not stated),20.4%,57.9%,29.2%,44.3%,25.2%,23.2%,45.9%,37.6%
Cc1nc2cc(Nc3nc(Nc4ccc(F)cc4)nc(N4CCCC4)n3)ccc2n1Cc1ccccc1,-31.3% (active),-14% (active),-74.2% (active),-53.8% (active),3.05% (active),-79.3% (active),-59.2% (active),-73.4% (active)
CCCOC(=O)c1ccc2c(c1)[N+](=O)C(C(=O)c1ccccc1)=C(C(F)(F)F)[N+]2=O,-83.2% (active),-83.9% (active),-89.5% (active),-82.5% (active),-69.7% (active),-73% (active),-87.6% (active),-81.6% (active)
O=C1c2ccccc2C(=O)c2c(Nc3ccc(CCO)cc3)ccc(O)c21,33.2%,53.3%,88.4%,65.8%,33.7%,68.6%,66.8%,76.2%
COc1ccc(-c2nc3sc(C)cn3c2/C=C/C(=O)c2cc(OC)c(OC)c(OC)c2)cc1,50.3%,59.9%,20.9%,64.3%,46.7%,42.1%,69.3%,29.3%
O=C(O)c1ccccc1Oc1cc(-c2ccco2)nc(OCCBr)n1,101%,92.1%,101%,105%,101%,96.5%,107%,95.6%
CCCCCCCCCCCCSC1=CC(=O)C=CC1=O,30.6%,16.5%,102%,109%,68.9%,78.3%,94.3%,48.9%
O=C1c2[nH]cc(CN[C@@H]3CCCN3)c2C(=O)c2c1c(O)c1ccccc1c2O,-72.4% (active),41.1%,-98.3% (active),-98.1% (active),-96.5% (active),-82.8% (active),-85.8% (active),-89.8% (active)
COc1ccc(/C=C2\CN(Cc3cn(CCCNc4ccnc5cc(Cl)ccc45)nn3)C/C(=C\c3ccc(OC)cc3)C2=O)cc1,102%,44.3%,60.2%,46.4%,43.5%,44.5%,95.1%,45.4%
CC1(C)N=C(N)N=C(N)N1c1cccc(/C=C/C=C/c2cccc([N+](=O)[O-])c2)c1,78.1%,46.1%,23.3%,44.6%,57.9%,24.7%,45.1%,35.5%
COc1ccc(-c2nc(Nc3ccc(F)cc3)nc(Nc3ccc4c(c3)nc(C)n4Cc3ccccc3)n2)cc1,11.5%,70.7%,34.1%,45.7%,22.6%,23.4%,45.5%,26%
Cn1c2c(cc(S(=O)(=O)c3ccccc3)c1=O)CCc1c-2cnn1-c1cccc(Cl)c1,64.4%,92.4%,87.9%,110%,90.4%,88.2%,111%,101%
COc1ccccc1-n1c(SCc2cc(OC)c(OC)c(OC)c2)nc2ccc(Cl)cc2c1=O,43.9%,39.5%,-34.2% (active),16.9%,15.6%,21.1%,56.9%,16.4%
Nc1nc(N)c(C=Nc2ccc(Br)cc2)c(Nc2ccc(Br)cc2)n1,76.8%,69.3%,84.7%,99.7%,72.7%,78.5%,83.5%,86.3%

Structure (SMILES),growth (T-47D breast),growth (BT-549 breast),growth (MDA-MB-435 melanoma),growth (SW-620 colon),growth (MCF7 breast),growth (HCT-116 colon),growth (HCC-2998 colon),growth (KM12 colon)
COc1cccc(Nc2nc(NCCO)c3ccccc3n2)c1,75.2%,72.9%,72.3%,64.5%,76.8%,72.1%,87.5%,51.2%
Cc1nc2cc(Nc3nc(Cl)nc(Nc4ccc(F)cc4)n3)ccc2n1Cc1ccccc1,57%,90.6%,95.6%,84.8%,61.5%,3.88% (active),94.5%,69.2%
O=C1C2CC3C(CC2C(=O)[N]1[Sn]([c]1ccccc1)([c]1ccccc1)[c]1ccccc1)C1(Cl)C(Cl)=C(Cl)C3(Cl)C1(Cl)Cl (configuration not stated),-50.3% (active),-95.3% (active),-96.4% (active),-79.7% (active),-64.7% (active),-83.9% (active),-82.2% (active),-91.3% (active)
COc1ccc(C2SC(C)C(=O)N2CCc2cccs2)cc1OC (configuration not stated),52.9%,76%,98.3%,102%,86.3%,78.4%,84%,96.3%
O=C1CC(c2ccsc2)c2snc(-c3ccc(Cl)cc3)c2N1 (configuration not stated),30.6%,32.8%,-20.9% (active),33.4%,7.59% (active),21.5%,58.5%,27.6%
O=c1oc2ccccc2cc1-c1csc(N/N=C/c2cc3ccccc3nc2Cl)n1,90.8%,105%,95.7%,106%,90.7%,105%,102%,100%
COc1ccc(-c2nc3sc(C)nn3c2-c2nc3cc(C)c(C)cc3[nH]2)cc1,95.4%,96.5%,95.6%,98.5%,88.6%,97.5%,106%,103%
CSc1ccc(OC(C)=O)cc1C,90.6%,98%,91.3%,105%,100%,101%,102%,101%
COc1ccc(-c2c3c(N)c4c(nc3nc3c2c(C)nn3-c2ccccc2)CCCC4)cc1,84%,106%,77.5%,68.2%,58.5%,31.8%,100%,89.6%
O=C1/C(=C/c2ccc(F)cc2)CN(Cc2cn(CCNc3ccnc4cc(Cl)ccc34)nn2)C/C1=C\c1ccc(F)cc1,-31.2% (active),-91.1% (active),-86.5% (active),-70.5% (active),-79.6% (active),-84.5% (active),-92.1% (active),-71.4% (active)
CCOC(=O)c1cc2c(n(C)c1=O)-c1cnn(-c3ccc(OC)cc3)c1CC2,82.8%,101%,92.6%,119%,97.2%,108%,120%,112%
C=CC[P+](c1ccccc1)(c1ccccc1)c1ccccc1,16.5%,47.5%,32.3%,79.7%,27.2%,36.7%,51.7%,31.3%
CCCCc1ccc(C(O)(CCN2CC3CCC(CC3)C2)c2ccccc2)cc1 (configuration not stated),73.8%,90.2%,98.2%,95.7%,95.7%,77%,90.1%,93.2%
NS(=O)(=O)c1ccc(C(=O)N/N=C(\CS(=O)(=O)c2ccccc2)c2cc3cc(Br)ccc3o2)cc1,88.1%,101%,73%,94.6%,72.3%,90.5%,94.2%,85.6%
Cc1nn2c(-c3nc4ccc(Cl)cc4[nH]3)c(-c3ccc(F)cc3)nc2s1,91.2%,102%,99.7%,91.2%,81.2%,86.3%,99.2%,89.4%
